Unmarked numbers belong to inactive results.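 The calls were made as follows: active = AUC reduced over 20% with Padj below 0.05 in at least 2 of 3 replicates; inactive = otherwise.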
Test system: Clostridium difficile
Assay: growth AUC relative to DMSO control (median of replicates) (fraction); higher = more growth (less inhibition), active = hit call of the paper
Conditions: 20 µM; 24 h
Summary of the method: (§1)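 Three biological replicates, each grown on a separate day, were combined as a median for every value. In each, a gut bacterial monoculture in mGAM started at OD600 0.05 and grew anaerobically at 37 °C with 20 µM compound (1% DMSO), with OD600 read hourly over 24 h. Area under the growth curve was normalised against the plate median of solvent-only wells, or against row and column medians on the industrial chemical plate, after the minimum OD was set to 0.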

SMILES | growth AUC
CN(C)c1nc(=O)n(C2CCCCC2)c(=O)n1C | 1.02
Nc1c(Cl)c(Cl)c(Cl)c(Cl)c1Cl | 0.988
Oc1ccc(-c2ccccc2)cc1 | 1.03
Cn1cc(-c2ccccc2)c(=O)c(-c2cccc(C(F)(F)F)c2)c1 | 0.994
CCCOCC(=Nc1ccc(Cl)cc1C(F)(F)F)n1ccnc1 | 0.922
O=P(O)(O)CCCl | 0.959
CCNc1nc(NC(C)C)[nH]c(=O)n1 | 1.05
CC1=NNC(=O)N(/N=C/c2cccnc2)C1 | 1.07
S=C1NCCN1 | 1.05
COC(=O)N(C(=O)N1CO[C@@]2(C(=O)OC)Cc3cc(Cl)ccc3C2=N1)c1ccc(OC(F)(F)F)cc1 | 0.916
Clc1ccccc1Cl | 0.996
C#CCC1=C(C)C(OC(=O)C2C(C=C(C)C)C2(C)C)CC1=O (stereo unspecified) | 0.969
Cc1nnc(-c2ccccc2)c(=O)n1N | 1
COC(=O)c1ccccc1CS(=O)(=O)NC(=O)Nc1nc(OC)cc(OC)n1 | 1.02
CCCCCCCCCc1ccc(O)cc1 | 1.03
COP(N)(=S)Oc1ccccc1C(=O)OC(C)C (stereo unspecified) | 0.993
O=C(NCCc1ncc(C(F)(F)F)cc1Cl)c1ccccc1C(F)(F)F | 0.996
CCN(Cc1ccc(Cl)nc1)/C(=C/[N+](=O)[O-])NC | 0.981
N#Cc1c(Cl)c(Cl)c(Cl)c(C#N)c1Cl | 0.997

SMILES | growth AUC
N#CN=C1SCCN1Cc1ccc(Cl)nc1 | 1.02
CCCCC(C#N)(Cn1cncn1)c1ccc(Cl)cc1 (stereo unspecified) | 0.985
O=C1C(Cl)=C(Cl)C(=O)c2ccccc21 | 0.912
CCOP(=S)(OCC)SCS(=O)(=O)CC | 1.01
Nc1c(Cl)c(F)nc(OCC(=O)O)c1Cl | 1.01
Nc1ccc(Cl)cc1 | 1
CCNS(=O)(=O)C(F)(F)C(F)(F)C(F)(F)C(F)(F)C(F)(F)C(F)(F)C(F)(F)C(F)(F)F | 1.04
Cl.NC1=NCCN1Cc1ccc(Cl)nc1 | 1.06
CNC(=O)c1cc(Cl)cc(C)c1NC(=O)c1cc(Br)nn1-c1ncccc1Cl | 0.964
O=C(NC(=O)c1c(F)cccc1F)Nc1cc(Cl)c(Oc2ncc(C(F)(F)F)cc2Cl)c(Cl)c1 | 1
COC(=O)NCc1cc(/C(C)=N\OCc2cccc(C)n2)ccc1Cl | 0.968
NCCO.O=C(O)c1nc(Cl)ccc1Cl | 1
CC(=O)O.NC(N)=NCCCCCCCCNCCCCCCCCN=C(N)N | 0.984
CC1(C)CN=C(NN=C(/C=C/c2ccc(C(F)(F)F)cc2)/C=C/c2ccc(C(F)(F)F)cc2)NC1 | 0.972
CCCN(CC)CC1COC2(CCC(C(C)(C)C)CC2)O1 (stereo unspecified) | 0.985
CCCOP(=S)(OCCC)SCC(=O)N1CCCCC1C (stereo unspecified) | 1.02
CNC(=O)ON=C(CS(C)=O)C(C)(C)C (stereo unspecified) | 1.02
Cc1ccccc1C(=O)Nc1cccc(OC(C)C)c1 | 0.984
COC(=O)/C(C)=C/OP(=S)(OC)OC | 0.984

Test system: Collinsella aerofaciens
Assay: as above
Conditions: 20 µM; 24 h
Summary of the method: as §1

SMILES | growth AUC
CN(C)c1nc(=O)n(C2CCCCC2)c(=O)n1C | 1.01
Nc1c(Cl)c(Cl)c(Cl)c(Cl)c1Cl | 1
Oc1ccc(-c2ccccc2)cc1 | 1
Cn1cc(-c2ccccc2)c(=O)c(-c2cccc(C(F)(F)F)c2)c1 | 0.939
CCCOCC(=Nc1ccc(Cl)cc1C(F)(F)F)n1ccnc1 | 0.941
O=P(O)(O)CCCl | 0.973
CCNc1nc(NC(C)C)[nH]c(=O)n1 | 1.02
CC1=NNC(=O)N(/N=C/c2cccnc2)C1 | 1.1
S=C1NCCN1 | 1.02
COC(=O)N(C(=O)N1CO[C@@]2(C(=O)OC)Cc3cc(Cl)ccc3C2=N1)c1ccc(OC(F)(F)F)cc1 | 0.884
Clc1ccccc1Cl | 0.975
C#CCC1=C(C)C(OC(=O)C2C(C=C(C)C)C2(C)C)CC1=O (stereo unspecified) | 0.985
Cc1nnc(-c2ccccc2)c(=O)n1N | 0.983
COC(=O)c1ccccc1CS(=O)(=O)NC(=O)Nc1nc(OC)cc(OC)n1 | 0.956
CCCCCCCCCc1ccc(O)cc1 | 0.925
COP(N)(=S)Oc1ccccc1C(=O)OC(C)C (stereo unspecified) | 0.993
O=C(NCCc1ncc(C(F)(F)F)cc1Cl)c1ccccc1C(F)(F)F | 1
CCN(Cc1ccc(Cl)nc1)/C(=C/[N+](=O)[O-])NC | 0.976
N#Cc1c(Cl)c(Cl)c(Cl)c(C#N)c1Cl | 0.864

SMILES | growth AUC
N#CN=C1SCCN1Cc1ccc(Cl)nc1 | 0.98
CCCCC(C#N)(Cn1cncn1)c1ccc(Cl)cc1 (stereo unspecified) | 0.959
O=C1C(Cl)=C(Cl)C(=O)c2ccccc21 | 0.988
CCOP(=S)(OCC)SCS(=O)(=O)CC | 1.02
Nc1c(Cl)c(F)nc(OCC(=O)O)c1Cl | 0.97
Nc1ccc(Cl)cc1 | 0.972
CCNS(=O)(=O)C(F)(F)C(F)(F)C(F)(F)C(F)(F)C(F)(F)C(F)(F)C(F)(F)C(F)(F)F | 1.13
Cl.NC1=NCCN1Cc1ccc(Cl)nc1 | 1.03
CNC(=O)c1cc(Cl)cc(C)c1NC(=O)c1cc(Br)nn1-c1ncccc1Cl | 1.02
O=C(NC(=O)c1c(F)cccc1F)Nc1cc(Cl)c(Oc2ncc(C(F)(F)F)cc2Cl)c(Cl)c1 | 1.11
COC(=O)NCc1cc(/C(C)=N\OCc2cccc(C)n2)ccc1Cl | 0.969
NCCO.O=C(O)c1nc(Cl)ccc1Cl | 1.02
CC(=O)O.NC(N)=NCCCCCCCCNCCCCCCCCN=C(N)N | 0.618 (active)
CC1(C)CN=C(NN=C(/C=C/c2ccc(C(F)(F)F)cc2)/C=C/c2ccc(C(F)(F)F)cc2)NC1 | 1.09
CCCN(CC)CC1COC2(CCC(C(C)(C)C)CC2)O1 (stereo unspecified) | 0.981
CCCOP(=S)(OCCC)SCC(=O)N1CCCCC1C (stereo unspecified) | 1.06
CNC(=O)ON=C(CS(C)=O)C(C)(C)C (stereo unspecified) | 1
Cc1ccccc1C(=O)Nc1cccc(OC(C)C)c1 | 1
COC(=O)/C(C)=C/OP(=S)(OC)OC | 1.03

— the supplement of paper PMC12669032
